Experimental data: PubChem BioAssay (NCATS)
Records with an inconclusive call do not appear. Entries that show only a call come without a potency. Values without a mark were called inactive. Activity calls are given as the source filed them. Calls come from the whole dose curve; as a rule, active = well fitted cell-killing curve with a large enough effect; inconclusive = small, poorly fitted or top-dose-only effect, or effect the other way; inactive = flat fitted curve, though single readings scatter. Where a SMILES comes first, the peptide text is derived from it.

system: CAOV3; assay: Primary qHTS to identify gynecologic anti-cancer compounds using libraries of approved drugs and bioactive compounds (AID 1345084); settings: Gynecologic cancer cell panel viability, ATPlite luminescence, 48 h; series mostly up to 57.5 µM; note: nearly all actives have a fitted effect of over 55% in size
Summary of the method: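 Cell viability after 48 h drug treatment, ATPlite luminescence readout; five doses.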

| Compound | Potency | activity change, negative = cytotoxicity |
| --- | --- | --- |
| H-DPPDPDRFYGMM-NH2 | inactive |  |
| CC1(C)C=Cc2c(ccc3c2N=C2C(C)(C)[C@@H]4C[C@]56CCCN5C(=O)[C@@]4(C[C@]23O)NC6=O)O1 | inactive |  |
| O=C(OC[C@H]1O[C@@H](Oc2ccccc2COC(=O)C2(O)C=CCCC2O)[C@H](O)[C@@H](O)[C@@H]1O)c1ccccc1 (stereo not given in full) | inactive |  |
| Cc1cc(CNC(=O)c2cc(C(=O)NCc3ccc(F)c(C)c3)ncn2)ccc1F | inactive |  |
| CC(C)=CC1C[C@](C)(O)[C@@H]2[C@H]3CCC4[C@@]5(C)CC[C@H](O[C@@H]6OC[C@H](O)[C@H](O[C@@H]7O[C@H](CO[C@@H]8O[C@H](CO)[C@@H](O)[C@H](O)[C@H]8O)[C@@H](O)[C@H](O)[C@H]7O)[C@H]6O[C@@H]6O[C@@H](C)[C@H](O)[C@@H](O)[C@H]6O)C(C)(C)[C@@H]5CC[C@@]4(C)[C@@]34CO[C@@]2(C4)O1 (stereo not given in full) |  | 4.48% [at 11.6 µM] |
| CC(=O)NCC1CN(c2ccc(-c3ccc(CNCc4cn[nH]n4)cc3)c(F)c2)C(=O)O1 (stereo not given) | inactive |  |
| Cn1nccc1-c1ccccc1Oc1ccc(S(=O)(=O)Nc2nccs2)cc1C#N | inactive |  |
| COc1ccc([C@H]2OC[C@H]3[C@@H]2CO[C@@H]3c2ccc(O[C@@H]3O[C@H](CO)C(O)[C@H](O)[C@H]3O)c(OC)c2)cc1OC (stereo not given in full) | inactive |  |
| COc1cccc(CNc2ccc(S(=O)(=O)Nc3nc4ccccc4s3)cc2)c1O | inactive |  |
| CC(=O)NC(Cc1ccccc1)C(=O)NC(C(=O)O)C(C)C (stereo not drawn) (Ac-Phe-Val-OH; configuration not given here) | inactive |  |
